{"source": "PubChem BioAssay AID485298", "about": "(National Center for Advancing Translational Sciences (NCATS), 2010)", "note": "Among all 320,000 compounds or so, about 740 (0.23%) were called active. Not shown: some 2% with an inconclusive outcome. Shown is part of a subset that was picked to be rich in actives. Values without a mark were called inactive. The call rests on the fitted dose curve; in most records, active means well fitted activation curve with a large enough effect; inconclusive means small, poorly fitted or top-dose-only effect; inactive means no such curve, though single readings can be large or run the other way. Potency means the concentration at half of the fitted maximal effect."}
{"experiment": "qHTS Assay for Small Molecule Inhibitors of Mitochondrial Division or Activators of Mitochondrial Fusion; further: nearly all actives have a fitted effect of over 45% in size; on growth rescue (activation): % of control where 0% means no effect", "conditions": "S. cerevisiae fusion-defective mutant growth rescue, CellTiterGlo 48 h; series mostly up to 46.1 µM; growth rescue (activation): at the top concentration", "excerpt": "NIH Chemical Genomics Center [NCGC] NIH Molecular Libraries Probe Production centers Network [MLPCN] MLPCN Grant: MH081279-01 Assay Submitter (PI): Jodi M. Nunnari NCGC Assay Overview: The budding yeast S. cerevisiae is a powerful system to study mitochondrial fusion. Unlike other organisms, yeast cells without functional mitochondrial DNA (mtDNA) can be propagated and studied as long as they maintain a mitochondrial compartment and are provided with a fermentable carbon source. When mitochondrial fusion is blocked in yeast, mitochondrial tubules rapidly fragment and division continues unopposed. Under conditions where fusion is compromised in mammalian cells, nearly identical changes in mitochondrial structure have been observed. Thus, these findings indicate that steady state mitochondrial structure in cells is a characteristic and specific indicator of fusion activity. Mounting evidence has pointed to a connection between mitochondrial dynamics and apoptosis in mammalian cells. These studies indicate that in mammalian cells mitochondrial dynamics are more integrated into cellular processes than in yeast cells and have evolved not only to distribute the organelle but also to aid in the regulation of cellular homeostasis. Mitochondrial fusion proteins attenuate apoptosis by inhibiting the release of cytochrome c from mitochondria, in part by controlling cristae structures. Thus, small molecules that inhibit mitochondrial […] may promote apoptosis and potentially act as novel chemotherapeutics and stimulation of apoptosis has become an attractive target of anti-cancer therapies. To identify inhibitors of mitochondrial division, we exploit the growth phenotypes of mitochondrial fusion-defective mutants. The temperature sensitive fusion alleles, such as fzo1-1 and mgm1-5, cause mitochondrial membranes to fragment in cells under non-permissive conditions and cells lose mtDNA, and are unable to grow in the presence of non-fermentable carbon source glycerol. Inhibiting mitochondrial division rescues growth. We have developed and optimized a luminescence cell viability assay in 1536 well format for the identification of inhibitors in the yeast mitochondrial fusion-defective assay.\nThe yeast glycerol stocks where kindly supplied by the laboratory of Dr. Jodi Nunnari, University of California, Davis. All yeast glycerol stock solutions were stored in single use aliquots at -80C. The CellTiterGlo luminescence reagent, containing luciferase and luciferin, were purchased from Promega, and the reagents were stored according to manufacturer's instructions. The Buffer components for the YPEG yeast growth medium were purchased from Sigma-Aldrich (St. Louis, MO). YPEG growth medium: 1% (w/v) yeast extract, 2% (w/v) Bacto-peptone, 3% Ethanol, 3% glycerol, 0.4mM Tryptophan, 0.36mM Adenine. qHTS Assay Protocol: 1.#Dispense 2.5 ul yeast growth medium per 1536 well plate. 2.#Transfer 23 nl per well of compound to plate. 3.#Dispense 2.5 ul yeast solution at appropriate seeding density per well. 4.#Incubate for 48 hours at 37C. 5.#Dispense 5 ul of CellTiterGlow solution per well. 6.#Incubate at ambient for 10 minutes. 7.#Read using bio-luminescence protocol on Viewlux."}
{"smiles": "COc1cc(OC)cc(-c2c(-c3cccs3)c3cc(-c4ccc(OC)nc4)ccc3n2C)c1", "growth rescue (activation)": "-3.31%"}
{"smiles": "CCCC1=Nc2cc(C(=O)NCCN3CCCC3)ccc2Sc2ccccc21", "growth rescue (activation)": "-5.25%"}
{"smiles": "O=C(NCCCCCCCCCNC(=O)C(F)(F)F)C(F)(F)F", "growth rescue (activation)": "3.56%"}
{"smiles": "Cc1nc(COc2cc3oc(=O)cc(C)c3cc2Cl)cs1", "growth rescue (activation)": "3.56%"}
{"smiles": "O=C(NCC(c1ccco1)S(=O)(=O)c1cccs1)c1ccc(F)cc1", "note": "(configuration not stated)", "growth rescue (activation)": "-1.33%"}
{"smiles": "CCC1=Nc2cc(C(=O)NCCN3CCCC3)ccc2Sc2ccc(C)cc21", "growth rescue (activation)": "-11.8%"}
{"smiles": "COc1ccccc1NC(=O)c1cc(S(=O)(=O)NCCc2ccccc2)ccc1F", "growth rescue (activation)": "-4.24%"}
{"smiles": "CCC(=O)c1ccc(OCC(=O)Nc2ccc(N3CCCCC3)cc2)cc1", "growth rescue (activation)": "0.121%"}
{"smiles": "CCCCCc1ccc(-c2ccc(C(=O)O)cc2)nc1", "Potency": "15.8 µM (active)"}
{"smiles": "O=C(CO/N=C/c1ccc(OC(F)F)cc1)NCc1ccc(F)cc1", "Potency": "6.31 µM (active)"}
{"smiles": "Cn1c2cc(B(O)O)sc2c2cnn(Cc3ccccc3F)c(=O)c21", "growth rescue (activation)": "-0.837%"}
{"smiles": "COc1ccccc1-n1c(-c2ccc(C)cc2)cn2c3c(=O)n(C)c(=O)n(C)c3nc12", "growth rescue (activation)": "4.07%"}
{"smiles": "COC(=O)c1c(C(=O)OC)c2n(c1C)CCS2", "growth rescue (activation)": "-0.353%"}
{"smiles": "Cc1nc2sc(C(=O)c3ccccc3)c(N)c2c2c1CCCC2", "Potency": "14.1 µM (active)"}
{"smiles": "C=CC1(C)CC(=O)C2(O)C(C)(O1)C(OC(C)=O)C(O)C1C(C)(C)CCC(O)C12C", "note": "(configuration not stated)", "growth rescue (activation)": "-7.55%"}
{"smiles": "Cc1cccc(NC(c2cccc(F)c2)c2ccc3ccc(C)nc3c2O)n1", "note": "(configuration not stated)", "growth rescue (activation)": "2.76%"}
{"smiles": "COCCCNC(=O)c1ccc(CNS(=O)(=O)c2ccc(NC(C)=O)cc2)cc1", "Potency": "0.631 µM (active)"}
{"smiles": "Cc1ccc(C)c(NS(=O)(=O)c2cc(Br)cnc2N)c1", "growth rescue (activation)": "7.1%"}
{"smiles": "O=C(NC1CCCC1)C1CC(=O)N(c2ccc(F)cc2)C1", "note": "(configuration not stated)", "growth rescue (activation)": "0.703%"}
{"smiles": "CC1(C)C/C(=C(/C#N)C(N)=O)CCO1", "growth rescue (activation)": "-4.67%"}
{"smiles": "CCOC(=O)c1cc2c(n(-c3ccc(C)cc3)c1=O)CCCC2=O", "growth rescue (activation)": "0.547%"}
{"smiles": "COc1ccc([C@H]2CC(=O)C=C(c3ccc(C)cc3)C2)cc1", "growth rescue (activation)": "25.8%"}
{"smiles": "CN(C)S(=O)(=O)c1ccc(C(=O)NCC2(N3CCOCC3)CCCCC2)cc1", "growth rescue (activation)": "-7.31%"}
{"smiles": "COc1ccc(NS(=O)(=O)c2ccc(C)c(C(=O)N(C)Cc3ccc(OC)cc3OC)c2)cc1", "growth rescue (activation)": "3.44%"}
{"smiles": "COC(=O)c1c(NC(=O)CSc2nncs2)sc2c1CCCCC2", "growth rescue (activation)": "21.5%"}
{"smiles": "C=CCn1nc(-c2ccccc2)c2c(C)onc2c1=O", "growth rescue (activation)": "1.38%"}
{"smiles": "CCCCNC(=O)C1CCC(CNS(=O)(=O)c2ccc(NC(C)=O)cc2)CC1", "note": "(configuration not stated)", "growth rescue (activation)": "-18.1%"}
{"smiles": "COc1ccc(CCNC(=O)CN2C(=O)CCSc3ccccc32)c(OC)c1", "growth rescue (activation)": "-10.5%"}
{"smiles": "COC(=O)c1c(NC(=O)c2cccs2)sc2c1CCCC2", "Potency": "14.1 µM (active)"}
{"smiles": "CCOC(=O)C1=C(c2ccccc2)NC(=O)NC1c1cc(OC)c(OC)cc1OC", "note": "(configuration not stated)", "growth rescue (activation)": "5.15%"}
{"smiles": "O=S(=O)(Nc1ccc2nc(N3CCOCC3)sc2c1)c1ccccc1", "growth rescue (activation)": "9.86%"}
{"smiles": "CC(CN1CCOCC1)OC(=O)c1ccc(C(C)(C)C)cc1", "note": "(configuration not stated)", "growth rescue (activation)": "6.51%"}
{"smiles": "CC(C)OC(=O)c1c(NC(=O)c2ccco2)sc2c1CCCC2", "growth rescue (activation)": "0.828%"}
{"smiles": "COc1ccccc1N(C)S(=O)(=O)c1ccc(C(=O)NC2CCCCCC2)cc1", "growth rescue (activation)": "-3.35%"}
{"smiles": "C[C@H](NC(=O)C1CC(=O)N(c2ccc3c(c2)OCCO3)C1)C(=O)N1CCC(C(=O)O)CC1", "note": "(some centres not stated)", "growth rescue (activation)": "0.693%"}
{"smiles": "CCc1ccc(Nc2ncc3c(n2)CC(c2ccco2)CC3=O)cc1", "note": "(configuration not stated)", "Potency": "11.2 µM (active)"}
{"smiles": "Cc1cccc(-c2nc(Nc3ccc(O)cc3)c3ccccc3n2)c1", "Potency": "35.5 µM (active)"}
{"smiles": "CC1CCN(c2ccc(-c3ccc(NC(=O)c4ccco4)cc3)nn2)CC1", "growth rescue (activation)": "13.5%"}
{"smiles": "CCCCCc1ccc(-c2cn(Cc3ccc4ccccc4c3)nn2)cc1", "growth rescue (activation)": "1.57%"}
{"smiles": "C=C(C)C1CC=C(C)/C(=N\\NC(=O)CNc2ccccc2OC)C1", "note": "(configuration not stated)", "growth rescue (activation)": "24.6%"}
{"smiles": "Cc1ccc(N2CCN(/N=C/c3cccs3)CC2)cc1", "growth rescue (activation)": "-2.37%"}
{"smiles": "COc1ccc([C@H]2CC(=O)C=C(c3ccc(CO)cc3)C2)cc1", "growth rescue (activation)": "10.6%"}
{"smiles": "Cc1ccc(NC(=O)Cn2nnc3sc4c(c3c2=O)CCC(C)C4)cc1", "note": "(configuration not stated)", "growth rescue (activation)": "-0.959%"}
{"smiles": "Cn1cccc1C1(C(F)(F)F)NCCNC1=O", "note": "(configuration not stated)", "growth rescue (activation)": "-7.26%"}
{"smiles": "Cc1cc(C)cc(C(=O)OCC(=O)NCCNC(=O)COC(=O)c2cc(C)cc(C)c2)c1", "growth rescue (activation)": "2.13%"}
{"smiles": "O=C(Nc1ncc2c(n1)CC(c1ccco1)CC2=O)c1ccc(Cl)cc1", "note": "(configuration not stated)", "growth rescue (activation)": "6.99%"}
{"smiles": "CC(C)(C)CC(=O)Nc1nnc(SCC(=O)NCc2cccs2)s1", "growth rescue (activation)": "-2.23%"}
{"smiles": "COC(=O)CN1C(=O)[C@H]2[C@@H](C3CC3)N3C(=O)CN(Cc4ccc(-c5ccccc5)cc4)C(=O)[C@@]3(Cc3ccccc3)[C@H]2C1=O", "growth rescue (activation)": "4.79%"}
{"smiles": "COc1ccccc1-n1cnc2cc(C(=O)NCC3CCCO3)ccc21", "note": "(configuration not stated)", "growth rescue (activation)": "0.667%"}
{"smiles": "O=C(COC(=O)c1ccccc1Cl)NC1CCCCCCC1", "growth rescue (activation)": "13.9%"}
{"smiles": "CN(C)c1cc2c(Nc3ccc4c(cnn4Cc4ccccc4)c3)ncnc2cn1", "Potency": "18.4 µM (active)"}
{"smiles": "CCCC[C@]12Cc3cc(OC)c(OC)cc3C(O1)C1=C(CC3(CCCCC3)OC1=O)O2", "growth rescue (activation)": "-0.167% [at 9.22 µM]"}
